Experimental findings from PubChem BioAssay (Tox21) are described below.

Each structure is given as a SMILES string. Inconclusive results are not listed. Calls of active or inactive are those of the source. Unless noted, calls come from the whole dose curve; as a rule, active = well fitted curve in the direction sought with a large enough effect in the repeat runs; inconclusive = weak or mixed curves; inactive = no such curve, though single readings can be large; an effect the other way counts as inactive or inconclusive.

Test [1] in a line: qHTS assay to test for compound auto fluorescence at 535 nm (green) in HEK293 cells (AID 720680). In general terms: qHTS replaces the single test concentration by a dilution series.
A short description of test [2]: qHTS assay to test for compound auto fluorescence at 460 nm (blue) in HEK293 cell free culture (AID 720681). Summed up: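 Blue fluorescence (Ex 405/Em 460 nm, triamterene-equivalent) was read immediately after pin transfer of compound or DMSO into medium (DMEM, 10% FBS) without cells.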
A short description of test [3]: qHTS assay to test for compound auto fluorescence at 535 nm (green) in HEK293 cell free culture (AID 720682). The gist of the method:
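Using fluorescein as calibrant, autofluorescence was quantified at 485/535 nm in cell-free DMEM containing 10% FBS after pintool addition of compound or vehicle.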

Test [4] is described as follows: qHTS assay to test for compound auto fluorescence at 590 nm (red) in HepG2 cell free culture (AID 720684). Summed up:
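No cells present: MEM + 10% FBS only. Compound pinned in, red label read (540/590 nm). Activity = fluorescence equivalent to Rose Bengal sodium.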

The nature of test [5]: qHTS assay to test for compound auto fluorescence at 460 nm (blue) in HepG2 cell free culture (AID 720685). Summed up:
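Cell-free plates of MEM plus 10% FBS received 23 nL compound or DMSO vehicle; blue-channel (405/460 nm) intensity scored against triamterene as reference fluorophore.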

Test [6] can be described thus: qHTS assay to test for compound auto fluorescence at 535 nm (green) in HepG2 cell free culture (AID 720686).
Test [7] can be described thus: qHTS assay to test for compound auto fluorescence at 460 nm (blue) in HepG2 cells (AID 720687). Summed up: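 Blue-channel autofluorescence (Ex/Em 405/460 nm, triamterene-equivalent) was measured after 1 hr compound exposure at 37 C, 5% CO2. Cells were HepG2, plated overnight at 37 C in MEM plus 10% FBS.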
In test [8] the target is Glucocorticoid receptor (Homo sapiens) (UniProt P04150). Kind of test: qHTS assay to identify small molecule agonists of the glucocorticoid receptor (GR) signaling pathway (AID 720691; active = well fitted activation curve with a large enough effect in the signal ratio in the repeat runs, not every such curve was filed as active; the % refers to the signal ratio). Conditions: GR-bla HeLa, beta-lactamase reporter ratio, 18 h; activation: at 62.4 µM (top of the series). The gist of the method:
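Compounds in DMSO, alongside positive controls, were added to GR-bla HeLa reporter cells and incubated 18 h at 37 C; GRE-driven beta-lactamase was detected by fluorescence after 2 h with FRET substrate at room temperature.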

Test [9] has the same target. Kind of test: qHTS assay to identify small molecule antagonists of the glucocorticoid receptor (GR) signaling pathway (AID 720692; active = well fitted inhibition curve with a large enough effect in the signal ratio in the repeat runs, not every such curve was filed as active; the % refers to the signal ratio). The gist of the method:
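In a 1536-well cell format, compounds were added 4 h after seeding GR-bla HeLa cells, together with dexamethasone at 5 nM final; reporter activity was measured by FRET-substrate fluorescence following 18 h at 37 C.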

Test [10] can be described thus: qHTS assay to identify small molecule antagonists of the glucocorticoid receptor (GR) signaling pathway - cell viability counter screen (AID 720693). Note: nearly all actives have a fitted effect of over 55% in size.
Test [11] is described as follows: qHTS assay for identifying genotoxic compounds that show differential cytotoxicity against isogenic chicken DT40 cell lines with known DNA damage response pathways - wild type cell line (AID 743012). Note: nearly all actives have a fitted effect of over 60% in size. Note: potency is the fitted concentration of half-maximal effect. The gist of the method:
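Viability of DNA repair-proficient chicken DT40 cells was assessed by CellTiter-Glo luminescence following 40 h compound exposure at 37 C/5% CO2.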

The nature of test [12]: qHTS assay to identify small molecule antagonists of the androgen receptor (AR) signaling pathway - cell viability counter screen (AID 743033; note: nearly all actives have a fitted effect of over 45% in size).
In test [13] the target is Androgen receptor (Homo sapiens) (UniProt P10275). Kind of test: qHTS assay to identify small molecule antagonists of the androgen receptor (AR) signaling pathway (AID 743035; active = well fitted inhibition curve with a large enough effect in the signal ratio in the repeat runs, not every such curve was filed as active; the % refers to the signal ratio). The gist of the method:
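Reporter HEK293 cells were exposed to compounds and R1881 overnight (16 h, 37C); beta-lactamase activity was then quantified by FRET fluorescence.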

The nature of test [14]: qHTS assay to identify small molecule antagonists of the androgen receptor (AR) signaling pathway using the MDA cell line - cell viability counter screen (AID 743041; note: nearly all actives have a fitted effect of over 45% in size). The gist of the method: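 Using the breast carcinoma line MDA-kb2 AR-luc, test chemicals were co-incubated with R1881 for 16 h; CellTiter-Fluor reagent, added at 15.5 h, provided a fluorescence measure of live cells.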

The target in test [15] is Androgen receptor (Homo sapiens) (UniProt P10275). Kind of test: qHTS assay to identify small molecule antagonists of the androgen receptor (AR) signaling pathway using the MDA cell line (AID 743042; note: nearly all actives have a fitted effect of over 55% in size). The gist of the method:
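Antagonist mode: compounds plus R1881 agonist added to MDA-kb2 AR-luc cells, incubated 16 h at 37C. Luciferase reporter luminescence quantified, with multiplexed CellTiter-Fluor readout for cell viability.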

Test [16] can be described thus: qHTS assay for identifying genotoxic compounds that show differential cytotoxicity against isogenic chicken DT40 cell lines with known DNA damage response pathways - Rad54/Ku70 mutant cell line (AID 743015). Note: nearly all actives have a fitted effect of over 60% in size.
Test [17] in a line: qHTS assay for identifying genotoxic compounds that show differential cytotoxicity against isogenic chicken DT40 cell lines with known DNA damage response pathways - Rev3 mutant cell line (AID 743014). Note: nearly all actives have a fitted effect of over 55% in size.
For test [18], the target named is Androgen receptor (Homo sapiens) (UniProt P10275). Kind of test: qHTS assay to identify small molecule agonists of the androgen receptor (AR) signaling pathway using the MDA cell line (AID 743040; note: nearly all actives have a fitted effect of over 20% in size). Summed up: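 Stable MMTV-luciferase reporter in MDA-kb2 cells; note the promoter carries GR as well as AR response elements. 16 h compound treatment, 37C, 0% CO2; ONE-Glo luminescence endpoint.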
Sequence of Androgen receptor (Homo sapiens) (P10275 whole entry, looked up): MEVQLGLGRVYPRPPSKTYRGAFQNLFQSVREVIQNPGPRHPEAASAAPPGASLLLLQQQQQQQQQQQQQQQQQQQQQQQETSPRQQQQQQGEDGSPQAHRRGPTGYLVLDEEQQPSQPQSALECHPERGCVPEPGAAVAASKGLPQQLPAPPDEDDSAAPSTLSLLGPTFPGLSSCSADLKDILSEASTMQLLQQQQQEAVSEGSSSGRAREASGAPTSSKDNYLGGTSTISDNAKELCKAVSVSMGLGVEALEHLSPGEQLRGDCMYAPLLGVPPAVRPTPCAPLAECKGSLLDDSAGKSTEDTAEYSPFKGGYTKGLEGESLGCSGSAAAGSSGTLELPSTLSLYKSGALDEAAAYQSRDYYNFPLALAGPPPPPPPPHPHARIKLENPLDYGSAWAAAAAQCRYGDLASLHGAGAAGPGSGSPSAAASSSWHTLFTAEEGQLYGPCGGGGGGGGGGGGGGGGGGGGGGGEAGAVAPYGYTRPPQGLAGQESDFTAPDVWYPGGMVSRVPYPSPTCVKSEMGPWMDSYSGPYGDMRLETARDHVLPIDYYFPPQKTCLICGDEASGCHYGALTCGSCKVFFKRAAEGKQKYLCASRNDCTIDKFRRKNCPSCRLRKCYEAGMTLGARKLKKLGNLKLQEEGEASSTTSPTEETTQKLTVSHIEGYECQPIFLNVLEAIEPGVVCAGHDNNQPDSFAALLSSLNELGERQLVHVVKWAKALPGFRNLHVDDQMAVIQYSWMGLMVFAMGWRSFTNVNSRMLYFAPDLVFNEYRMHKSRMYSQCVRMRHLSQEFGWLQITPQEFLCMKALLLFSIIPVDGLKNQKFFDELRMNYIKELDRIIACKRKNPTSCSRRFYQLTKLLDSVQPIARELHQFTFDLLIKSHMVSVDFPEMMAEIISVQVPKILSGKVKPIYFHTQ

Sequence of Glucocorticoid receptor (Homo sapiens) (P04150 whole entry, looked up): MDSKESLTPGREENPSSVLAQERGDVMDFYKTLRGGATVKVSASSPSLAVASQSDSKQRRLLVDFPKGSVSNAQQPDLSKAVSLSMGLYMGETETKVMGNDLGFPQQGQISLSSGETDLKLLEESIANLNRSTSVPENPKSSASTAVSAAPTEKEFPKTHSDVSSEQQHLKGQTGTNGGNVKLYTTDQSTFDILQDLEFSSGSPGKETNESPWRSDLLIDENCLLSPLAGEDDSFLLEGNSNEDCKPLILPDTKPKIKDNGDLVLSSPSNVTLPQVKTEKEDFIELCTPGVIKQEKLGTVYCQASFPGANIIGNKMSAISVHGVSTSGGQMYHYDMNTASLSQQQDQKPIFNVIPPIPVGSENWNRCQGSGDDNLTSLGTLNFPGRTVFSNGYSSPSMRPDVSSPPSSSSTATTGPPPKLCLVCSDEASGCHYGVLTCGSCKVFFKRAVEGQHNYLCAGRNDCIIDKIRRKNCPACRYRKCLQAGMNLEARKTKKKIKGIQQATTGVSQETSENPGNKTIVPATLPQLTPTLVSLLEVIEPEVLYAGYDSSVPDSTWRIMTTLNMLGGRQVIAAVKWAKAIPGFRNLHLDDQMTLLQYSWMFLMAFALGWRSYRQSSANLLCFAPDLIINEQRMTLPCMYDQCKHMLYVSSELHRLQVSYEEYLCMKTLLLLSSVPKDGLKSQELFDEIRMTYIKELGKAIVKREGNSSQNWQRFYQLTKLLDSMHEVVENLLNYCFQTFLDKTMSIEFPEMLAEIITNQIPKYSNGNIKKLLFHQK

Turning to `CCC(c1ccccc1)c1noc(CCN(CC)CC)n1` (stereo not given), the Potency entry in [1], in test [2], in test [3], in test [4], in test [6] and in test [8] was “inactive” throughout. Besides, the Potency entry in [9], in test [10], in test [12], in test [13], in test [14] and in [15] was “inactive” each time. Further, the result in test [5] and in test [7] was inactive. Also, the Potency in test [11] is 23.7 µM (active).
In the case of `O=C(OC1C[C@@H]2CC3C[C@H](C1)N2CC3=O)c1c[nH]c2ccccc12` (stereo not given in full), the Potency result in test [1], in test [2], in test [3], in test [4], in test [6] and in test [8] was “inactive” throughout. The Potency result in [9], in [10], in [12] and in [14] was “inactive” each time. Further, the outcome in test [5] and in [7] was inactive. Also, the Potency in [11] is 26.6 µM (active).
With `C[N+](C)(CCCCCC[N+](C)(C)C1c2ccccc2-c2ccccc21)C1c2ccccc2-c2ccccc21`, the Potency result in test [1], in test [2], in test [3], in test [4], in test [6] and in test [8] was “inactive” in each case. In addition, the Potency entry in test [9], in test [10], in test [12] and in [14] was “inactive” each time. Also, the call in [5] and in [7] was inactive.
For the compound `CCCCCCCCCCCCCCCC(=O)OC[C@@H](O)[C@H]1OC[C@H](O)[C@H]1O`, the Potency entry in [1], in [2], in [3], in [4], in test [6] and in test [8] was “inactive” throughout. Also, the Potency result in [10], in test [16], in test [12] and in [14] was “inactive” each time. Also, the outcome in [5] was inactive.
Take `CN[C@@H]1[C@H](O[C@H]2[C@H](O[C@H]3[C@H](O)[C@@H](O)[C@H](N=C(N)N)[C@@H](O)[C@@H]3N=C(N)N)O[C@@H](C)[C@]2(O)CO)O[C@@H](CO)[C@H](O)[C@H]1O`: the Potency entry in test [1], in test [2], in [3], in test [4], in test [6] and in test [8] was “inactive” each time. Besides, the Potency entry in test [9], in test [10], in test [17], in [16], in test [12] and in [13] was “inactive” throughout. Further, the Potency entry in [18], in [14] and in test [15] was “inactive” in each case. Further, the result in test [5] and in test [7] was inactive.
Regarding `CC1=C(/C=C/C(C)=C/C=C/C(C)=C/C(=O)Oc2c(C)c(C)c3c(c2C)CC[C@@](C)(CCC[C@H](C)CCC[C@H](C)CCCC(C)C)O3)C(C)(C)CCC1`, the Potency result in test [1], in test [2], in [3], in test [4], in [6] and in [8] was “inactive” in each case. Also, the Potency result in [10], in test [11], in [16], in [12] and in test [14] was “inactive” in each case. Moreover, the compound was classed as inactive in test [5] and in test [7].
For the compound `CC(C)(C)NC(=O)[C@H]1CC[C@H]2[C@@H]3CC=C4C=C(C(=O)O)CC[C@]4(C)[C@H]3CC[C@]12C`, the Potency entry in [1], in [2], in test [3], in test [4], in test [6] and in test [8] was “inactive” each time. Moreover, the Potency entry in test [10], in test [17], in [12], in test [13], in test [18] and in test [14] was “inactive” each time. Moreover, the Potency result in test [15] is “inactive”. Moreover, the call in [5] and in test [7] was inactive.
On to `CC1=C(/C=C/C(C)=C/C=C/C(C)=C/C=C/C=C(C)/C=C/C=C(C)/C=C/C2=C(C)C(=O)CCC2(C)C)C(C)(C)CCC1=O`, for which the Potency entry in test [1], in test [2], in test [3], in test [4], in test [6] and in test [8] was “inactive” throughout. The Potency entry in test [10], in test [11], in test [17], in test [16], in [12] and in test [14] was “inactive” each time. Also, the call in test [5] and in test [7] was inactive.
